Test results published in PubChem BioAssay (NCATS).
Values joined by “and” are separate entries in the source; they are usually repeats but may differ in a detail not shown here. Equal entries are not always repeated. Records with an inconclusive call do not appear. Active and inactive are the calls of the source. The call rests on the fitted dose curve; in most records, active means well fitted curve in the direction sought with a large enough effect; inconclusive means small, poorly fitted or top-dose-only effect, or another doubt; inactive means no such curve, though single readings can be large; an effect the other way counts as inactive or inconclusive.

What was measured:
CRL-7250 [1] = test: Cytotoxic Profiling of Annotated Libraries Using Quantitative High-Throughput Screening (AID 1296008); settings: Five cell lines viability, CellTiter-Glo ATP luminescence, 48-72 h; max response: hits give low values; further: nearly all actives have a fitted effect of over 60% in size; further: potency means the concentration at half of the fitted maximal effect; on max response: on the % scale 0 is the no-effect control and ±100 the full control effect
Outline: (§1)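 Compounds were pin-transferred onto cells and incubated 48 or 72 hr at 37 degree Celsius, 95% humidity. CellTiter-Glo was added, plates sat 10 min at room temperature, then ATP-coupled luminescence was imaged as the viability read-out.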

HEK293 = test: as above; settings: Five cell lines viability, CellTiter-Glo ATP luminescence, 48-72 h; max response: hits give low values
Outline: as §1

KB-3-1 = test: as above; settings: Five cell lines viability, CellTiter-Glo ATP luminescence, 48-72 h; max response: hits give low values
Outline: as §1

NIH3T3 [2] = test: as above; settings: Five cell lines viability, CellTiter-Glo ATP luminescence, 48-72 h; max response: hits give low values
Outline: as §1

MCC-13 = test: qHTS assay to identify novel small-molecules to repurpose for Merkel cell carcinoma treatment (AID 1296009); settings: MCC and control cell lines, CellTiter-Glo viability, 72 h; series mostly up to 46 µM; further: nearly all actives have a fitted effect of over 60% in size; further: potency means the concentration at half of the fitted maximal effect
Outline: (§2)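 Cells exposed to NPC (8-point) and MIPE (11-point) compound dilutions for 72 hr at 37 degree celsius; viability read by CellTiter-Glo luminescence, normalized to no-cell and DMSO in-plate controls.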

MKL-1 = test: as above; settings: MCC and control cell lines, CellTiter-Glo viability, 72 h; series mostly up to 46 µM
Outline: as §2

UISO = test: as above; settings: MCC and control cell lines, CellTiter-Glo viability, 72 h; series mostly up to 46 µM
Outline: as §2

WaGa = test: as above; settings: MCC and control cell lines, CellTiter-Glo viability, 72 h; series mostly up to 46 µM
Outline: as §2

MCC-26 = test: as above; settings: MCC and control cell lines, CellTiter-Glo viability, 72 h; series mostly up to 46 µM
Outline: as §2

MKL-2 = test: as above; settings: MCC and control cell lines, CellTiter-Glo viability, 72 h; series mostly up to 46 µM
Outline: as §2

HaCat [3] = test: Cytotoxic Profiling of Annotated Libraries Using Quantitative High-Throughput Screening (AID 1296008); settings: Five cell lines viability, CellTiter-Glo ATP luminescence, 48-72 h; max response: hits give low values; further: nearly all actives have a fitted effect of over 60% in size; further: potency means the concentration at half of the fitted maximal effect; on max response: on the % scale 0 is the no-effect control and ±100 the full control effect
Outline: as §1

HACAT [4] = test: qHTS assay to identify novel small-molecules to repurpose for Merkel cell carcinoma treatment (AID 1296009); settings: MCC and control cell lines, CellTiter-Glo viability, 72 h; at 44.8 µM (top of the series) unless noted; further: nearly all actives have a fitted effect of over 60% in size; further: potency means the concentration at half of the fitted maximal effect
Outline: as §2

NIH3T3 [5] = test: as above; settings: MCC and control cell lines, CellTiter-Glo viability, 72 h; at 44.8 µM (top of the series) unless noted
Outline: as §2

C33A = test: Primary qHTS to identify gynecologic anti-cancer compounds using libraries of approved drugs and bioactive compounds (AID 1345084); settings: Gynecologic cancer cell panel viability, ATPlite luminescence, 48 h; series mostly up to 57.5 µM; further: on the % scale 0 is the no-effect control and ±100 the full control effect; nearly all actives have a fitted effect of over 55% in size
Outline: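 Measured: luminescence after ATPlite addition (15 min, RT). Exposure: 48 h, 37 C, 5% CO2.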

TAB109 = test: qHTS profiling for inhibitors of Plasmodium falciparum proliferation (AID 504749); settings: P. falciparum in erythrocytes, SYBR Green DNA, 72 h; series mostly up to 28.7 µM
Outline: (§3)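 P. falciparum-infected erythrocytes (0.3% parasitemia, 2.5% hematocrit final) were exposed to compounds for 72 h at 37 C in 5% CO2, then lysed with SYBR Green buffer overnight at room temperature; parasite DNA fluorescence was normalized to artemisinin and DMSO controls.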

TAB113 = test: as above; settings: P. falciparum in erythrocytes, SYBR Green DNA, 72 h; series mostly up to 28.7 µM
Outline: as §3

TAB165 = test: as above; settings: P. falciparum in erythrocytes, SYBR Green DNA, 72 h; series mostly up to 28.7 µM
Outline: as §3

W2 = test: as above; settings: P. falciparum in erythrocytes, SYBR Green DNA, 72 h; series mostly up to 28.7 µM
Outline: as §3

HEK293T = test: qHTS assay to identify novel small-molecules to repurpose for Merkel cell carcinoma treatment (AID 1296009); settings: MCC and control cell lines, CellTiter-Glo viability, 72 h; at 44.8 µM (top of the series) unless noted; further: nearly all actives have a fitted effect of over 60% in size; further: potency means the concentration at half of the fitted maximal effect
Outline: as §2

CRL-7250 [6] = test: as above; settings: MCC and control cell lines, CellTiter-Glo viability, 72 h; at 44.8 µM (top of the series) unless noted
Outline: as §2

CC(O)=C(C#N)C(=O)Nc1cc(Br)ccc1Br
inactive: max response (CRL-7250 [1]) 1.28% | max response (HEK293) -1.81% | outcome (KB-3-1) | max response (NIH3T3 [2]) -15.7% | Potency (MCC-13) | Potency (MKL-1) | Potency (UISO) | Potency (WaGa)

CO/C=C(/C(=O)OC)c1ccccc1Oc1cc(Oc2ccccc2C#N)ncn1
inactive: Potency (MCC-26)
active: Potency (CRL-7250 [1]) 19300 nM | Potency (HEK293) 8630 nM | Potency (NIH3T3 [2]) 6860 nM | Potency (MKL-2) 13700 nM

CC(C)(O)C=CC(=O)[C@](C)(O)[C@H]1[C@H](O)C[C@]2(C)[C@@H]3CC=C4[C@@H](C=C(O)C(=O)C4(C)C)[C@]3(C)C(=O)C[C@@]12C
active: Potency (CRL-7250 [1]) 418 nM | Potency (HEK293) 1870 nM | Potency (KB-3-1) 132 nM | Potency (NIH3T3 [2]) 2960 nM | Potency (MCC-13) 264 nM | Potency (MKL-1) 66.2 nM | Potency (MKL-2) 37.2 nM | Potency (UISO) 166 nM | Potency (WaGa) 93.5 nM

CCN(CC)C(=O)c1ccc(C2=CC3(CCNCC3)Oc3cccc(O)c32)cc1
inactive: max response (CRL-7250 [1]) 3.09% and -1.02% | max response (HaCat [3]) -0.307% | outcome (HaCat [3]) | max response (KB-3-1) 5.76% and 9.58% | max response (NIH3T3 [2]) 0.128% | outcome (NIH3T3 [2]) | outcome (HACAT [4]) | Potency (MCC-13) | Potency (MCC-26) | Potency (MKL-1) | Potency (MKL-2) | outcome (NIH3T3 [5]) | Potency (UISO) | Potency (WaGa) | Potency (C33A)

C=C1C[C@H]2[C@H]3CCC(=O)[C@@]3(C)CC[C@@H]2[C@@]2(C)C=CC(=O)C=C12
inactive: max response (CRL-7250 [1]) -22.6% | outcome (HaCat [3]) | max response (KB-3-1) 8.58% | max response (NIH3T3 [2]) -14.2% | outcome (HACAT [4]) | Potency (MCC-13) | Potency (MCC-26) | Potency (MKL-1) | Potency (UISO)

CC(Cc1ccc(O)cc1)NCC(O)c1cc(O)cc(O)c1 (stereo not drawn)
inactive: max response (CRL-7250 [1]) 3.52% | max response (HaCat [3]) -18.5% | max response (KB-3-1) 6.39% | max response (NIH3T3 [2]) -6.43% | Potency (MCC-13) | Potency (MCC-26) | Potency (MKL-1) | Potency (MKL-2) | Potency (UISO) | Potency (WaGa)

CCOP(=O)(NC(C)C)Oc1ccc(SC)c(C)c1 (stereo not drawn)
inactive: max response (CRL-7250 [1]) -0.0778% | outcome (HaCat [3]) | max response (KB-3-1) -7.33% | max response (NIH3T3 [2]) -4.93% | outcome (HACAT [4]) inactive [at 92 µM] | Potency (MCC-13) | Potency (MKL-1) | Potency (MKL-2) | Potency (UISO) | Potency (C33A)

CN[C@@H]1Cc2cccc3[nH]c(=O)n(c23)C1
inactive: max response (CRL-7250 [1]) -16.3% | max response (HEK293) -16.4% | max response (KB-3-1) 9.87% | max response (NIH3T3 [2]) 3.1% | Potency (MCC-13) | Potency (MCC-26) | Potency (MKL-1) | Potency (MKL-2) | Potency (UISO) | Potency (WaGa)

CCCCCCCCCC(CC)c1ccc(S(=O)(=O)O)cc1 (stereo not drawn)
inactive: Potency (TAB109) | Potency (TAB113) | Potency (TAB165) | Potency (W2) | max response (CRL-7250 [1]) -1.12% | outcome (HaCat [3]) | max response (KB-3-1) -1.21% and -21.2% | max response (NIH3T3 [2]) -1.31% | outcome (HACAT [4]) inactive [at 92 µM] | Potency (MCC-13) | Potency (MKL-1) | Potency (MKL-2) | Potency (UISO) | Potency (WaGa) | Potency (C33A)

C[C@@H]1[C@H](O)[C@@H](C)C=CC=CCCC=CC=CC=CC=C[C@H](O[C@H]2O[C@@H](C)[C@H](O)[C@@H](N)[C@@H]2O)CC2O[C@](O)(C[C@@H](O)[C@H](O)CC[C@@H](O)C[C@@H](O)C[C@@H](O)CC(=O)O[C@H]1C)C[C@H](O)[C@H]2C(=O)O
inactive: max response (CRL-7250 [1]) 4.08% | outcome (HaCat [3]) | outcome (KB-3-1) | max response (NIH3T3 [2]) -3.28% | outcome (HACAT [4]) | Potency (MCC-13) | Potency (MKL-1) | Potency (MKL-2) | Potency (UISO) | Potency (WaGa)

COCCOCCO
inactive: max response (CRL-7250 [1]) -4.64% | max response (HEK293) -2.65% | max response (KB-3-1) -8.22% | max response (NIH3T3 [2]) 2.23% | Potency (MCC-13) | Potency (MCC-26) | Potency (MKL-1) | Potency (MKL-2) | Potency (UISO) | Potency (WaGa) | Potency (C33A)

O=C1C=CC[C@@H]2[C@H]3CCCN4CCC[C@@H](CN12)[C@@H]34
inactive: max response (CRL-7250 [1]) -6.72% and -5.8% | max response (HaCat [3]) -19.8% and -9.45% | max response (KB-3-1) 5.89% | outcome (NIH3T3 [2]) | outcome (HEK293T) | Potency (MCC-13) | Potency (MCC-26) | Potency (MKL-1) | Potency (MKL-2) | outcome (NIH3T3 [5]) | Potency (UISO) | Potency (WaGa) | Potency (C33A)

COc1ccc2c(c1)CN(C)CC2c1ccc(Cl)c(Cl)c1 (stereo not drawn)
inactive: outcome (CRL-7250 [1]) | outcome (HaCat [3]) | outcome (KB-3-1) | max response (NIH3T3 [2]) -1.98% | outcome (CRL-7250 [6]) | outcome (HACAT [4]) | Potency (MCC-13) | Potency (MCC-26) | Potency (MKL-1) | Potency (UISO) | Potency (WaGa)

CN[C@@H](C)[C@H](O)c1ccccc1
inactive: max response (CRL-7250 [1]) -24.6% | max response (HaCat [3]) 1.69% | max response (KB-3-1) -0.943% | max response (NIH3T3 [2]) -5.73% | outcome (HEK293T) | Potency (MCC-13) | Potency (MCC-26) | Potency (MKL-1) | Potency (MKL-2) | Potency (UISO) | Potency (WaGa) | Potency (C33A)
